# CHOP inh – CHOP inhibition in unfolded protein response; CHO-K1 CHOP-promoter luciferase, tunicamycin-induced, 15-18 h; inhibition, % at 10 µM; 220,000 compounds, 3.8% hits;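 active = compounds that reduced the stress-induced luciferase reporter signal by more than about 70% of percent inhibition, limit read from the data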;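 note: 0% = tunicamycin plus vehicle and 100% = wells without tunicamycin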
# WT yeast gro inh – growth inhibition of WT yeast, mitochondrial fusion screen; 190,000 compounds, 2.1% hits; AID 1362; mitochondrial fusion phenotypic screen, WT strain; inhibition, % at 10 µM; in the data active = inhibition above about 58%; tested in S. cerevisiae
# RAM network inh – blocks the yeast RAM network; S. cerevisiae dse1pr::URA3 reporter, 5-FOA growth OD615, 2 d; analog-sensitive cbk1-as2 kinase mutant strain; AID 868; inhibition, % at 50 µM; 190,000 compounds, 1.8% hits;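 active = inhibition above a set limit, 3 SD over mean compound inhibition, cut at about 8.4% in these data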;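 note: 0% = DMSO-only wells with no growth and 100% = 10 µM 1-NA-PP1 full growth; inhibition rescues growth on 5-FOA so higher OD means more RAM inhibition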
# Lmaj promast – inhibitors of Leishmania major promastigote growth | Leishmania major promastigotes, resazurin fluorescence viability | inhibition, % at 10 µM | 200,000 compounds, 9% hits | AID 1063; in the data active = inhibition above about 50%;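 note: promastigotes grown with compound for 44 hours at 28 °C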
# Active calls of the source: *; nt = not tested or not shown. Sampled rows, rich in hits. Any-hit rate of the full collection: about 13%.
SMILES,CHOP inh,WT yeast gro inh,RAM network inh,Lmaj promast
Cc1ccc(N(CC(=O)NCc2ccc(F)cc2)S(=O)(=O)c2cccs2)cc1,37.3,11.6,4.3,91.4*
C/C(NC1CCCCC1)=C(/C#N)C(=O)NCCN1CCOCC1,11.8,-9.3,0.8,50.0*
COc1ccc(C)cc1NC(=O)C(=O)NCc1ccncc1,41.1,17.6,0.5,-2.1
CCOC(=O)c1cnc(Nc2nc3ccccc3o2)nc1CN1CCN(C)CC1,-7.4,19.5,1.3,76.5*
Cc1ccccc1NC(=O)NCCN1C(=O)C2C3C=CC(C3)C2C1=O (stereo not given),9.6,12.9,2.9,-5.4
Cc1cc2c(cc1C)C(c1cccc([N+](=O)[O-])c1)CC(=O)N2 (stereo not given),13.0,15.5,3.5,52.6*
CCCC(c1nnnn1CS(=O)(=O)c1ccc(C)cc1)N1CCN(c2ccccc2)CC1 (stereo not given),34.0,16.6,1.4,5.4
Cc1cc(C)cc(NC(N)=S)c1,-8.0,1.8,-0.4,-6.3
CN(C)c1ccc(N=Nc2ccccc2C(=O)OCC(=O)N2CCCC2)cc1,24.4,8.6,0.9,17.7
Nc1nc(SCC(=O)Nc2ccccc2Sc2ccccc2)n[nH]1,16.5,7.7,0.8,-14.0
COc1cc(C(=O)NCCC(C)C)ccc1OCc1ccc(Cl)cc1Cl,56.0,21.9,9.8*,97.1*
CCC(C)(C)n1nnnc1C(C(C)C)N(Cc1cccnc1)Cc1ccco1 (stereo not given),-18.5,6.8,1.1,45.0
C/C(CCC(C)C)=N\NC(=S)NCc1ccccc1,54.0,59.8*,0.8,39.0
COc1ccccc1NC(=O)CCC(=O)OCc1cccc([N+](=O)[O-])c1,-2.3,-11.5,2.5,-5.4
CC(C)(C)c1ccc(NC(=O)N2CCN(c3ccc([N+](=O)[O-])cn3)CC2)cc1,48.7,nt,nt,nt
Cc1ccc(C(C(=O)NC2CCCCC2)N(Cc2ccco2)C(=O)Cc2c[nH]c3ccccc23)o1 (stereo not given),86.5*,70.7*,3.0,42.2
Clc1ccccc1CN1CCN(CCCc2ccccc2)CC1,38.1,15.8,0.5,92.8*
C[C@@H]1CN(c2c(F)c(N)c3c(=O)c(C(=O)O)cn(C4CC4)c3c2F)C[C@H](C)N1,6.5,6.0,nt,nt
COc1cccc(N2CCN(C(=O)CCCCCNc3nc(=S)[nH]c4ccccc34)CC2)c1,12.6,14.8,-0.1,73.7*
COc1ccc(OC)c(NC(=O)c2cc3n(n2)C(C(F)(F)F)CC(c2ccc4c(c2)OCO4)N3)c1 (stereo not given),nt,nt,nt,27.4
NC(=O)c1ccccc1OCC(=O)Nc1ccc(Cl)c(Cl)c1,-43.3,nt,nt,nt
CCc1nc(N=C(N)N)nc2ccccc12,37.0,11.5,1.2,8.0
O=C(Nc1ccc(F)cc1)Nc1nnc(COc2ccccc2F)s1,26.6,7.5,0.7,-3.9
CC1CCN(S(=O)(=O)c2ccc(NC(=O)CN3CCOCC3)cc2)CC1,6.3,-5.7,1.1,-1.8
CN1CCN(c2ccc(NC(=O)c3cccc(OCc4ccccc4)c3)cc2)CC1,28.8,17.3,1.4,100.3*
SMILES,CHOP inh,WT yeast gro inh,RAM network inh,Lmaj promast
CCOC(=O)CSc1nc2ccc(NC(=O)CSc3nnnn3Cc3ccccc3)cc2s1,-2.5,12.4,9.5*,-6.5
CCN1CCN(CC(O)COCc2ccccc2)CC1 (stereo not given),-16.9,20.9,1.3,-2.7
Cc1ccc(S(=O)(=O)NC(=O)NC(C)Cc2ccccc2)cc1 (stereo not given),-1.6,-0.6,1.9,-1.6
CC(C)OCCCN1C(=O)c2[nH]nc(-c3ccccc3O)c2C1c1cccc(Cl)c1 (stereo not given),94.5*,8.7,4.2,70.3*
CC1=C(C(=O)N(C)C)C(c2ccc(N3CCOCC3)cc2)NC(=O)N1 (stereo not given),24.1,-10.3,1.9,9.6
CCC(C)c1ccc(OCCN2CCCC2)cc1 (stereo not given),-24.7,26.1,0.1,96.2*
COCCn1c(C)cc(C2=NNC(=Nc3ccc(Cl)cc3Cl)SC2)c1C,31.2,42.9,4.6,4.2
S=C(NCCCc1ccccc1)Nc1ccccc1Cl,-4.1,67.6*,-0.3,16.9
CCN(CC)Cc1ccccc1Sc1ccccc1,18.5,21.6,2.0,94.4*
CC(C)(C)c1ccc(/C=C/C(=O)N2CCCCC2)cc1,-7.9,35.8,0.8,25.0
CC1CCCN(C2=C(NS(=O)(=O)c3ccc(Cl)cc3)C(=O)c3ccccc3C2=O)C1 (stereo not given),45.5,15.2,2.9,56.2*
Cc1ccc(NC(=O)Nc2ccc([N+](=O)[O-])cc2)nc1,70.5*,-0.4,1.3,2.2
Cc1ccc(S(=O)(=O)NCCCCCC(=O)Nc2cccc(C)c2)cc1,57.9,-0.9,3.3,5.4
CN(C)C(=O)c1nnsc1Sc1ccc(Cl)cc1,18.1,-0.8,0.9,3.7
Cc1ccc(N2CCN(c3ccc(C)cc3)C2c2cccnc2)cc1,75.8*,13.9,1.0,86.5*
COC(=O)C1CC(c2ccc(Cl)cc2)=NO1 (stereo not given),2.8,0.1,-0.6,-9.5
C=CCn1c(O)c(N=NC(=S)Nc2ccccc2F)c2ccccc21,-74.8,22.8,3.7,96.4*
O=c1oc(-c2ccc(Br)o2)nc2ccccc12,-20.1,0.8,1.8,-0.6
O=C(NCCCn1ccnc1)Nc1ccc(Cl)cc1,-22.0,0.2,1.7,53.3*
COC(=O)c1ccc(C2c3c(oc4ccc(Cl)cc4c3=O)C(=O)N2CCN2CCOCC2)cc1 (stereo not given),18.7,nt,nt,nt
COc1ccc(C(=O)C2CCCN(C3Cc4ccccc4C3)C2)c(OC)c1 (stereo not given),56.0,15.7,0.5,94.5*
O=C(NCCN1CCOCC1)c1ccc2c(c1)N(Cc1ccccc1F)C(=O)c1ccccc1S2,7.9,19.0,3.7,100.1*
CCc1ccc(NC(=O)COC(=O)c2ccc(Cl)c(S(=O)(=O)N3CCCCCC3)c2)cc1,34.2,2.9,6.6,62.5*
COc1ccc(Cc2[nH]n3c(=O)c(Cl)c(C)nc3c2-c2ccccc2)cc1,9.8,2.3,11.4*,-6.7
O=C(NCCCn1ccnc1)c1cc(-c2ccc(Cl)cc2)nc2ccccc12,10.6,-4.2,0.5,98.5*
OC(COc1ccc(OCc2ccccc2)cc1)CN1CCOCC1 (stereo not given),-21.2,-3.4,1.2,97.4*
CCOC(=O)c1ccc(CN(Cc2ccc(C)cc2)S(=O)(=O)c2cccc([N+](=O)[O-])c2)cc1,-16.1,-4.6,10.5*,-6.4
O=C(Nc1ccc(S(=O)(=O)NCc2ccccc2)cc1)Nc1ccc2c(c1)OCO2,84.2*,11.3,2.0,-5.0
CC(C)Oc1ccc(/C(O)=C2/C(=O)C(=O)N(CCCN3CCOCC3)C2c2ccncc2)cc1 (stereo not given),nt,-4.7,nt,nt
Cc1cc(C(=O)NCCCn2ccnc2)sc1-c1ccccc1,11.0,14.1,2.0,99.3*

# Screening data as filed in PubChem.
